# mHTT CaM bind: mutant huntingtin-calmodulin interaction inhibitors – biochemical, AlphaScreen, primary screen. P42858. AlphaScreen His-mHTT/GST-CaM binding, luminescence. inhibition, % at 15 µM. actives 3.6% (n = 190,000);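 also: 0% = both proteins with DMSO and 100% = one protein alone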
# Target sequence (P42858 whole entry, looked up, stated change not applied): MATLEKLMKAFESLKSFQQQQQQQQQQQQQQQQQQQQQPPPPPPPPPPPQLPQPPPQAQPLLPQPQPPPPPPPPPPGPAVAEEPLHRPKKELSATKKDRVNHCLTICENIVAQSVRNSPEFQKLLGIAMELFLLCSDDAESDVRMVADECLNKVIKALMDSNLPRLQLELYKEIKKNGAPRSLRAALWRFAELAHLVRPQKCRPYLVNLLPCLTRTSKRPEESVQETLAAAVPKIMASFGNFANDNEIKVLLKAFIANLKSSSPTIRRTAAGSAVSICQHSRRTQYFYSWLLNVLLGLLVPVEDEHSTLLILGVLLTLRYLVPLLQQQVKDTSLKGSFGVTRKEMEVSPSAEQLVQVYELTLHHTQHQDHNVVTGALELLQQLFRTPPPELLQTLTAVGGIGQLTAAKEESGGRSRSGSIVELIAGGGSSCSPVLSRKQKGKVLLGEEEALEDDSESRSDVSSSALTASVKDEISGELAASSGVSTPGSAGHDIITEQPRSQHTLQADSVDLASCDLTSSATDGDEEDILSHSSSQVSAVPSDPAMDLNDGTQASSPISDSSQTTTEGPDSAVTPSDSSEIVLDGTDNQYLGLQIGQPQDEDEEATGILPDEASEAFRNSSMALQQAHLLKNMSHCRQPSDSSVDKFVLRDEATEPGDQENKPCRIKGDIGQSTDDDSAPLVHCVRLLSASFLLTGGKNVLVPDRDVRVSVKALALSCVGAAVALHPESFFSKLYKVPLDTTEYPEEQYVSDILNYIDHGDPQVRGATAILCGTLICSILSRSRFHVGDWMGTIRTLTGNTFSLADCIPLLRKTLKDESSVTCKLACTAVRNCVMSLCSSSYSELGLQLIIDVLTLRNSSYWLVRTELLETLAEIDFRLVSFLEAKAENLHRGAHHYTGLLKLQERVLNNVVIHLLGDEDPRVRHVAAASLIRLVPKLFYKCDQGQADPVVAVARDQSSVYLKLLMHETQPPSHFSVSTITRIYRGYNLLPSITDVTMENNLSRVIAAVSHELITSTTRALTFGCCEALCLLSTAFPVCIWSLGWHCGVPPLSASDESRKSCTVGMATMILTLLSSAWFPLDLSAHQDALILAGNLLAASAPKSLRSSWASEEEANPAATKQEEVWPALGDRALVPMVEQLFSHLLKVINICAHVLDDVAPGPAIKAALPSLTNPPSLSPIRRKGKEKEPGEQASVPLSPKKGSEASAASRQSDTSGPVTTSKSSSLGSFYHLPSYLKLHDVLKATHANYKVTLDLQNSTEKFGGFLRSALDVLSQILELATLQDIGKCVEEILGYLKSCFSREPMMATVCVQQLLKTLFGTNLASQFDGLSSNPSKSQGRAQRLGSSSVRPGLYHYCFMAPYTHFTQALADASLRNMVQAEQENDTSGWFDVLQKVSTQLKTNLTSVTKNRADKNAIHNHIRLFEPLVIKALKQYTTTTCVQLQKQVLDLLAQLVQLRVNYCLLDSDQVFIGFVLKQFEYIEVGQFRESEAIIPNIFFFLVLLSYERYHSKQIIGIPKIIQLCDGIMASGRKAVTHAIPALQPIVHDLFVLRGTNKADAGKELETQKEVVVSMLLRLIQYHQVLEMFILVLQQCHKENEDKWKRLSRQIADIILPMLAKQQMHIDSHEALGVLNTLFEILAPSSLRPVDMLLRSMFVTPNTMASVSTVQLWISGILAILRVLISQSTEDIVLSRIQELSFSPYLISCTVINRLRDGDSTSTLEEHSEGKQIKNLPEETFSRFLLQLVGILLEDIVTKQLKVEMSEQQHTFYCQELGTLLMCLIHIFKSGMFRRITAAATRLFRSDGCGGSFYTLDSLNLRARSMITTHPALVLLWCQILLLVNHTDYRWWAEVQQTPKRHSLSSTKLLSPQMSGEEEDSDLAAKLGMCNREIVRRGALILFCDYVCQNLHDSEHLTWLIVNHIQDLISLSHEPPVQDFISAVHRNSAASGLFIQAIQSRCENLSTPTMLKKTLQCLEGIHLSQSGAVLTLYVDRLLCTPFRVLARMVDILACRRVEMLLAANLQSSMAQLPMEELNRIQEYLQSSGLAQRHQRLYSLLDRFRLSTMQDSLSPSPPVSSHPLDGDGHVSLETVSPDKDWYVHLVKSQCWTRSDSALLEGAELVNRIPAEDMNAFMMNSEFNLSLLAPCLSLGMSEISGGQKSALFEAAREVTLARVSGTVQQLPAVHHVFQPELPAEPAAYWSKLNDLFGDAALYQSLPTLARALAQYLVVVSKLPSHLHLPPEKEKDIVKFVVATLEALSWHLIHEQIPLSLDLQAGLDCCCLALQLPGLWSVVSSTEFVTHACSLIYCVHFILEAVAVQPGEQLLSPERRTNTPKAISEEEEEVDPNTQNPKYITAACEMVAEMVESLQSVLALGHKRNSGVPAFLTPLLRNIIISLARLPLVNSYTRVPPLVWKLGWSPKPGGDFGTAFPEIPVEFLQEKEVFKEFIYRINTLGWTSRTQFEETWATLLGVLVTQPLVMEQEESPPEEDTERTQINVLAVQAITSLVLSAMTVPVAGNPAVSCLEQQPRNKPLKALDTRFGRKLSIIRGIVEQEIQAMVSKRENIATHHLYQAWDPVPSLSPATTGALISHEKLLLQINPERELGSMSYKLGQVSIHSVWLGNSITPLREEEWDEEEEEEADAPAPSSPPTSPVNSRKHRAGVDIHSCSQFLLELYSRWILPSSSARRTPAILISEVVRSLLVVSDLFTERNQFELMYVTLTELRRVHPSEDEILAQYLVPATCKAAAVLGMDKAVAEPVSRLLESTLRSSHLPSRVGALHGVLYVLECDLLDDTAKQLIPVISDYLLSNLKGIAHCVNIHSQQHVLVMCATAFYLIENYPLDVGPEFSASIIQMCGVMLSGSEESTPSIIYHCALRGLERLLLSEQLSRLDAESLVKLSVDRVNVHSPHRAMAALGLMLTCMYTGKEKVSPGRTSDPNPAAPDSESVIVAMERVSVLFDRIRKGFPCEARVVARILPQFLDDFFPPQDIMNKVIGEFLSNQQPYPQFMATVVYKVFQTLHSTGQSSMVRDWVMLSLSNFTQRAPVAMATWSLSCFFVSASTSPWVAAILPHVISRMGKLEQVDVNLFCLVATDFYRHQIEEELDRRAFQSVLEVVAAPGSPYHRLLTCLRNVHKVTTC
# Pf apPOL inh: Pf-apPOL inhibitors, biochemical, fluorescence; inhibition, % at 10 µM; AID 1794808, 2022; Plasmodium falciparum apicoplast DNA polymerase (apPOL); actives 0.25% (n = 210,000); Recombinant Pf-apPOL, molecular beacon fluorescence, 1.5 h
# * = called active by the depositor; i = inactive; · = no result shown. Only a selection was taken, and hits are over-represented in it overall. Rule as the data show it: active = inhibition above about 50%; inactive = the rest.
SMILES,mHTT CaM bind,Pf apPOL inh
O=C(NCc1ccc(F)c(Cl)c1)c1ccnc(N2CCCCC2)n1,-90,-5
O=C(NCc1csc(-c2ccccc2)n1)C1CCN(S(=O)(=O)c2ccccc2)CC1,-2,-6
Cc1ccc(NC(=O)c2ccc(F)c(S(=O)(=O)N3CCc4ccccc43)c2)cc1F,4,-4
Cc1ccc(-c2nc(C(=O)NCc3ccccc3Cl)cs2)n1C,59*,0
CCCN1CCOC(CC(=O)Nc2ccc(Br)cc2Br)C1=O (configuration not stated),1,-6
CC(=O)Nc1ccc(Nc2cc(C(C)C)c(O)c(C(C)C)c2)cc1,74*,3
Cc1ccc(SCCN2CCN(CCc3ccccc3)CCC2=O)cc1,34,-2
Cc1ccc(C(=O)N2CCn3c(nnc3C(C)C)C2)s1,0,-3
O=[N+]([O-])c1c(C(Cl)Cl)nn(-c2ccccc2)c1N1CCCC1,54*,-1
Oc1c(CN2CCCCC2)cc(CN2CCCCC2)nc1-c1ccccc1,7,1
O=C(O)CN1C(=O)C(=Cc2ccccc2O)SC1=S,17,0
O=[N+]([O-])c1ccc(Cl)c(-c2ncnn2-c2ccccc2C(F)(F)F)c1,16,-5
COc1ccccc1NC(=O)c1c(NCc2ccccn2)sc2c1CCCCC2,73*,-17
CCOc1ccc(NS(=O)(=O)c2ccc3[nH]c4c(c3c2)CCCC4)cc1,91*,-1
Cc1ccc(C(=O)N2CCC(c3nc(C(=O)N(C)C)c(C)o3)CC2)cc1,-4,1
CC(C)(C)c1cc(-c2cc(C(C)(C)C)c(O)c(C(C)(C)C)c2)cc(C(C)(C)C)c1O,·,-5
COc1cccc(C2(O)CC(C(F)(F)F)=NN2C(=O)c2ccccc2[N+](=O)[O-])c1 (configuration not stated),14,-1
O=C(Nc1ccc(Cl)cc1F)c1cccnc1,1,0
COc1ccc2nc(NC(=O)C3CC(=O)N(CCc4c[nH]c5ccc(C)cc45)C3)sc2c1 (configuration not stated),85*,-1
O=C(c1ccc([N+](=O)[O-])cc1Cl)n1nnc2ccccc21,-5,-3
CCCNc1cc(N2CCC(CCC(=O)Nc3ccc(OC)cc3C)CC2)ncn1,6,-2
CN1CCN(C(=O)c2csc(COc3ccccc3F)n2)CC1,6,-1
Cc1sc2ncn(CC(=O)Nc3ccccc3)c(=O)c2c1C,6,-2
CC1CN(Cc2cc([N+](=O)[O-])c3cccnc3c2O)CC(C)O1 (configuration not stated),100*,-4
Cc1noc(C)c1S(=O)(=O)N1CCC(C(C)C(=O)NC2CCCCC2)CC1 (configuration not stated),-6,2
SMILES,mHTT CaM bind,Pf apPOL inh
COc1ccc(C(=O)N2CCC(C(=O)NCCc3ccc(OC)c(OC)c3)CC2)cc1,2,-16
Cc1ccc(N(C)C(=O)C2CCCN(c3ncnc4c3nc3n4CCCCC3)C2)cc1C (configuration not stated),39,4
O=C1c2[nH]nc(-c3ccc(F)cc3)c2C(c2ccccc2[N+](=O)[O-])N1c1ccccc1 (configuration not stated),83*,-1
Cc1ccc(-c2ncc(C(=O)N3CCCCCC3)c(-c3ccncc3)n2)cc1,56*,-5
Cc1ccc(Nc2nc(O)c(C3=c4cc(Br)ccc4=NC3=O)s2)cc1C,10,0
COc1ccccc1CNC(=O)c1ccc(-n2nc(C)c3c2CC(C)(C)CC3=O)cc1,0,4
COc1cccc(-c2noc(Cn3ccnc3C)n2)c1,-7,-2
C1CCCN(C2CCN(C3CC4CCC3C4)CC2)CC1 (configuration not stated),81*,-7
O=C(Nc1ccc(Cl)cc1)OCCOCc1c(F)cccc1Cl,·,-9
Cc1cccc(NC(=O)Cn2c(=O)n(-c3ccccc3)c3ncccc32)c1C,-5,4
Cn1[nH]c(=O)cc1C(=O)NN=Cc1ccc(Cl)cc1,·,-6
O=C(CCCOc1ccc(Cl)cc1Cl)N1CCN(c2ccc(F)cc2)CC1,76*,9
CC1(C)CC(=O)C2=C(C1)N=C1c3ccccc3C(=O)C1C2c1cc(Br)ccc1O (configuration not stated),59*,-5
COc1cc(C(=O)N2N=C(c3ccccc3)CC2c2ccc(N(C)C)cc2)cc(OC)c1OC (configuration not stated),97*,-1
COc1cc(/C=C2\C(=O)ON=C2C)cc(Cl)c1OCc1ccccc1,91*,-1
COc1ccc(/C=C2/N=C(c3cc(Br)ccc3OC)OC2=O)c(OC)c1,-2,-2
Cc1ncc(CO)c2cc(C(=O)Nc3ccc(C(N)=O)cc3)c(=O)oc12,2,1
OCCN=C1CCc2c1[nH]c1ccc(C3CCCCC3)cc21,58*,-5
COc1ccc(/C=C2\CCCC(C(=O)C(F)(F)F)=C2O)cc1,55*,13
Cc1cc(Cl)ccc1OCC(O)CN1CCN(C)CC1 (configuration not stated),6,44
CC(C)C(C(=O)O)N1C(=O)C(=Cc2ccco2)SC1=S (configuration not stated),11,36
Cc1ccc(C)c(N2CCN(C(=O)c3ccc(SCc4cccnc4)c([N+](=O)[O-])c3)CC2)c1,65*,-1
Cc1ccc(N2C(=O)C3C4C=CC(C5CC45)C3C2=O)cc1Cl (configuration not stated),0,2
COC(=O)c1cc(OCc2ccccc2)c2cc(C)ccc2n1,1,-2
CCC(CC)C(=O)Nc1ccc(OC)cc1[N+](=O)[O-],7,-5
SMILES,mHTT CaM bind,Pf apPOL inh
c1ccc(C23CC4CC(CC(C4)C2)C3)cc1,1,-6
COc1ccccc1CCC(=O)N1CCc2nc3cc(-c4ccccc4)[nH]n3c(=O)c2C1,3,-1
COc1ccc(C2C=C(C(=O)O)Nc3nnnn32)cc1 (configuration not stated),-7,9
CN1C(=O)CC(C(=O)O)SC1=Nc1ccc(Br)cc1 (configuration not stated),2,8
O=C(O)COc1ccccc1C1OC2CCCCC2C2=CCCCC21 (configuration not stated),50*,-6
O=Cc1ccc(-c2c(-c3ccccc3)oc3c2C(OCCCCO)CCC3)o1 (configuration not stated),61*,-6
CCCCNC(=O)c1cnn2c(C(F)(F)F)cc(-c3ccc(Br)cc3)nc12,-4,-3
Cc1ccc(C)c(Cc2c(C)nc3c(C(=O)NC4CC4)cnn3c2C)c1,53*,-6
Cc1cc(Cl)ccc1OCC(O)CN1CCN(c2ccccc2)CC1 (configuration not stated),93*,-4
CC(=O)N1c2ccccc2NC2=C(C(=O)CC(c3ccc(Cl)c(Cl)c3)C2)C1c1cccnc1 (configuration not stated),83*,-7
COc1cc(OC)cc(C(=O)N2CCN(C(=O)c3ccc(-c4ccccc4)cc3)CC2)c1,11,-4
CNC(=O)CN1CCC(c2nnc(C(F)(F)F)o2)CC1,-11,-3
O=C(NCCc1ccc(Cl)cc1)c1cc2n(n1)CCCN(Cc1cccc(F)c1)C2=O,14,1
O=C1C2C3C=CC(C3)C2C(=O)N1NC(=O)C12CC3CC(CC(C3)C1)C2 (configuration not stated),-2,-6
COc1cc(/C=N/O)c([N+](=O)[O-])cc1OC,i,·
CN(C)c1ccc(Nc2nc(-c3ccc(Cl)c(Cl)c3)cs2)cc1,82*,-1

# Bioassay records: PubChem BioAssay, University of Kansas High Throughput Screening Laboratory
